# Screening results deposited in PubChem BioAssay by Broad Institute.
# Hits are enriched below; roughly 4.1% of the tested compounds scored in any of these assays.
# CASP6 VEID inh = blocks human caspase-6 cleavage activity | P55212 | purified caspase-6, Z-VEID-R110 cleavage fluorescence | inhibition, % at 12.5 µM | actives 0.53% (n = 350,000) | AID 686996;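 active means mean inhibition across replicates at least about 35%, with every replicate also reaching that limit, limit read from the data; inconclusive means only one of the two criteria met; inactive means neither criterion met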;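 further: 0% = median of neutral control wells and 100% = no fluorescence left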
# Target sequence (P55212 24-179 limits assumed): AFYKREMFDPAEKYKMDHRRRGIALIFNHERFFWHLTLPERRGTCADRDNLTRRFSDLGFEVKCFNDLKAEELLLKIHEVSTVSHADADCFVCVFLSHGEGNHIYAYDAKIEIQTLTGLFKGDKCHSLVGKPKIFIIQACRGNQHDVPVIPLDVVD
# Target sequence (P55212 194-293 limits assumed): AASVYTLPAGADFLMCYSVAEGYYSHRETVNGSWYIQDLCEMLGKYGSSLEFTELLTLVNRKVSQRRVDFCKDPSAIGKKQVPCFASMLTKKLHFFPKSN
# NSD2 HMT inh = NSD2 (human) methyltransferase inhibition. O96028. NSD2 peptide methylation, AlphaScreen, 120 min. inhibition, % at 12.5 µM. actives 0.54% (n = 310,000). AID 743445; in the data active means inhibition above about 50%
# PglD DTNB = PglD (C. jejuni) enzyme inhibition. actives 0.098% (n = 360,000). purified PglD enzyme, DTNB colorimetric CoA detection. inhibition, % at 12.5 µM. AID 602405; in the data active means inhibition above about 16%, passing the limit was not always enough; inconclusive means no clear call, values can overlap the other calls
# ALR inh = inhibitors of human sulfhydryl oxidase ALR. purified ALR, DTT oxidation, H2O2 HRP-luminol luminescence. inhibition, % (concentration not given with the values). actives 3.8% (n = 290,000). AID 485317;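 active means mean replicate inhibition above about 79%, with every replicate also reaching it, limit read from the data; inconclusive means only one of the two criteria met; inactive means mean below limit and not every replicate reaching it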
# Target sequence (P55789 whole entry, looked up): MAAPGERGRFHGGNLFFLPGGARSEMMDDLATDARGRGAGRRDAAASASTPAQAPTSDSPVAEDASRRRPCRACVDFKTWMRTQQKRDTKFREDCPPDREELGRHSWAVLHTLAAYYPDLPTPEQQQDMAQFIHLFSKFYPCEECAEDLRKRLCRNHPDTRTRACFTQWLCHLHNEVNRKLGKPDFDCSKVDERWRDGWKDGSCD
# F508del corr = correctors of CFTR F508del function in bronchial epithelial cells. AID 720511. activity (quench increase), % at 7.58 µM. CFBE cells, YFP halide quenching; stimulated with forskolin plus potentiator P3; % fluorescence drop versus neutral controls. actives 0.36% (n = 350,000);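 active means mean added fluorescence quench of at least 8% versus neutral control, with both replicates also reaching 8%; inconclusive means only one of the mean or replicate conditions met; inactive means mean below 8% and not both replicates reaching 8%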;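 further: cells transiently co-express mutant CFTR-F508del with the halide-sensitive YFP; corrector assay measuring rescue of mutant channel to the surface after 24 h compound exposure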
# HIV Env fusion = blocks HIV Env-driven cell-cell fusion | HeLa-JRFL Env/CEM21 cell fusion, luciferase | inhibition, % at 12.3 µM | actives 1.1% (n = 360,000);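 active means mean replicate inhibition score of at least 50 and every replicate individually at or above 50; inconclusive means only one of the two criteria met; inactive means mean below 50 and not all replicates reaching 50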;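 further: 0% = plate neutral controls and 100% = maraviroc near 300 nM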
# PglD confirm = confirmation of Campylobacter jejuni PglD acetyltransferase inhibitors; shares compounds with PglD DTNB; Purified C. jejuni PglD, DTNB absorbance 412 nm; inhibition, % at 20 µM; 320 tested, under 10 active; AID 743156;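 active means mean inhibition across replicates of at least 20% with every single replicate also at 20% or more; inconclusive means mean inhibition at least 20% but some replicate falls below 20%; inactive means mean inhibition under 20% and not all replicates reach it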;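 further: initial rate of CoA release by acetyl transfer from AcCoA to the UDP-4-amino sugar; 0% = median of neutral control wells and 100% = median of positive control wells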
# * hit, by the source's call; ? = inconclusive; nt = no result shown; ! = not active in a repeat; [ ] = another dose, or the depositor's remark.
SMILES,CASP6 VEID inh,NSD2 HMT inh,PglD DTNB,ALR inh,F508del corr,HIV Env fusion,PglD confirm
CCOc1ccc(NC(=O)NN2C(C)CCCC2C)cc1 (stereo unspecified),3,2,20*,-6,-2,-8,6
CCN(Cc1cccc(OC)c1)CC1CCCN(CCc2cccc(OC)c2)C1 (stereo unspecified),-15,14,22*,-4,0,15,-14
N#Cc1cnn2cc(-c3ncc(C(F)(F)F)cc3Cl)cnc12,nt,0,47*,85*,nt,-70,-2
C=CCc1cc(/C=C2/NC(=S)NC2=O)cc(OC)c1O,nt,0,nt,34,nt,nt,nt
CCOc1cc(N2CCOCC2)c(OCC)cc1NC(=O)COC(=O)COc1ccc(C#N)cc1,0,-1,33*,-8,2,0,-2
CN(C)C(=O)C[C@@H]1C[C@@H]2c3cc(NS(=O)(=O)c4ccc(F)cc4)ccc3O[C@@H]2[C@H](CO)O1,nt,nt,0,nt,2,9[16.7 µM],nt
Brc1ccc2nc(-c3ccncc3)c(NC3CCCC3)n2c1,3,0,nt,nt,2,30,nt
O=C(CSc1ncnc2ccccc12)Nc1cc(S(=O)(=O)N2CCCCC2)ccc1Cl,nt,0,3,-24,nt,-17,nt
OC(CC#CCN1CCCCC1)(c1ccccc1)c1ccccc1,-2,-1,27*,nt,-2,5,-10
COCC(=O)N(C)C[C@@H]1Oc2ncc(Br)cc2C(=O)N([C@H](C)CO)C[C@@H]1C,nt,nt,1,nt,-1,-20[16.7 µM],nt
Cc1nnc(N2C(=O)c3ccc(Br)cc3C2=O)s1,-3,1,22*,9,0,-9,2
COc1ccc2c3c([nH]c2c1)[C@@H](CO)N(S(C)(=O)=O)CC31CCN(Cc2nccs2)CC1,nt,nt,nt,nt,-2,nt,nt
CC(C)NC(=O)N(C)C[C@H]1Oc2cc(C#Cc3ccc(F)cc3)ccc2S(=O)(=O)N([C@H](C)CO)C[C@H]1C,4,nt,21*!,nt,5,23[16.7 µM],10
CCn1c(SCC(=O)Nc2ccc3c(c2)OCCO3)nnc1-c1ccccn1,nt,-1,76*,-6,nt,5,-4
CCC(=O)Nc1ccccc1C(=O)OCC(=O)Nc1ccc(S(N)(=O)=O)cc1,nt,-1,31*,1,nt,-14,-3
O=C(COc1cccc(C(F)(F)F)c1)N1CCN(c2ccc(O)cc2)CC1,6,-1,-4,nt,4,50,nt
Cc1ccc2cc(C3CC(c4ccco4)=NN3C(=O)CCCC(=O)O)c(Cl)nc2c1 (stereo unspecified),7,nt,34*,-2,-1,14,2
COc1cc2oc(=O)cc(-c3ccc(-c4ccc(C)cc4)cc3)c2c(OC)c1OC,0,nt,3,nt,4,-44,nt
COCC(=O)N1CC2(CN[C@H](CO)c3c2c2ccc(OC)cc2n3C)C1,nt,nt,nt,nt,0,nt,nt
CC1(C)C(=O)Nc2ccccc2N1C(=O)CSc1nnc2ccccn12,27,-2,35*,45,-2,15,-1
CCC(=O)N1CC[C@H]2[C@H](CO)Nc3ccc(-c4ccc(F)cc4)cc3[C@H]21,1,nt,-1,nt,1,nt,nt
C[C@@H]1CN([C@H](C)CO)C(=O)CCCn2cc(nn2)CO[C@@H]1CN(C)Cc1ccc(C(F)(F)F)cc1,nt,nt,nt,nt,-3,nt,nt
Nc1nnc(SCCCC(=O)c2ccc(F)cc2)s1,-1,29,nt,-23,-1,nt,nt
COc1ccc(-c2cc(-c3ccc(OC)cc3)[nH]n2)cc1,nt,-7,32*,4,nt,-81,-4
C[C@@H]1CCCCO[C@@H](CN(C)C)[C@H](C)CN([C@H](C)CO)C(=O)c2cc(NS(=O)(=O)c3cn(C)cn3)ccc2O1,-3,nt,-3,nt,3,14[16.7 µM],nt
SMILES,CASP6 VEID inh,NSD2 HMT inh,PglD DTNB,ALR inh,F508del corr,HIV Env fusion,PglD confirm
CCCC1C(=O)Nc2ccccc2N1C(=O)c1cccc(C)c1 (stereo unspecified),1,0,-1,-1,-1,52,nt
O=C(Nc1ccccc1C(=O)N1CCOCC1)C1CC(=O)N(C2CCCC2)C1 (stereo unspecified),nt,-4,33*,-31,nt,-46,-5
COCC(=O)Nc1ccc2c(c1)[C@H]1C[C@H](CC(=O)NCc3ccccc3)O[C@@H](CO)[C@H]1O2,-2,nt,0,nt,-3,-22[16.7 µM],nt
O=C(O)c1cccnc1SC1CC(=O)N(Cc2ccccc2)C1=O (stereo unspecified),nt,2,39*,-3,nt,-3,2
C[C@H](CO)N1C[C@H](C)[C@H](CN(C)C)Oc2c(NC(=O)Nc3cccc4ccccc34)cccc2C1=O,1,nt,nt,nt,-2,nt,nt
COC(=O)C[C@@H]1CC[C@@H]2[C@H](COc3ccc(NC(=O)c4cccs4)cc3C(=O)N2C)O1,nt,nt,-2,nt,2,-4[16.7 µM],nt
COc1ccc(S(=O)(=O)N2CCN(C(=O)C3CC3)CC2)cc1Br,-1,-2,42*,nt,1,nt,-4
Cc1c(Nc2nc(-c3cccc([N+](=O)[O-])c3)cs2)c(=O)n(-c2ccccc2)n1C,4,11,-6,35,-1,-7,nt
CCN(CC)C1CCN(C(=O)c2ccc(OC3CCN(C(=O)CCOC)CC3)cc2)C1 (stereo unspecified),-1,4,26*,nt,3,-2,5
CCC(=O)Nc1ccc2c(c1)C(=O)N(C)C[C@H](OC)[C@@H](C)CN(C(=O)c1ccc(F)cc1)[C@H](C)CO2,1,nt,-1,nt,-4,-17[16.7 µM],nt
COc1ccc([C@@H]2CC(=O)c3c(O)cc(O[C@@H]4O[C@H](CO[C@@H]5O[C@@H](C)[C@H](O)[C@@H](O)[C@H]5O)[C@@H](O)[C@H](O)[C@H]4O)cc3O2)cc1O,23,nt,-96,43,-3,-10,nt
CNC[C@H]1OCCCC[C@@H](C)Oc2ccc(NC(=O)c3ccccc3)cc2C(=O)N([C@@H](C)CO)C[C@@H]1C,nt,nt,nt,nt,-7,6[16.7 µM],nt
Nc1n[nH]c(-c2ccccc2)c1-c1ccccc1,-2,0,33*,25,-1,nt,-3
O=C(COc1ccc(S(=O)(=O)N2CCCCC2)cc1)N1CCCCCC1,nt,-4,21*,-12,nt,nt,-5
FC(F)(F)c1ccncc1-c1nnc(C2CCCCC2)o1,-2,-2,22*,-1,0,-5,0
CC(C)n1nc(Cc2cccc3ccccc23)c(C#N)c1N,7,nt,89*,-6,-5,19,-5
Cc1cc(NS(=O)(=O)c2ccc(NC(=O)c3ccc(Cl)nc3)cc2)nc(C)n1,-3,0,0,nt,3,6,nt
O=S(=O)(NC1CCN(Cc2ccccc2)CC1)c1ccc(F)c(F)c1,-1,13,22*,nt,-1,-6,3
COc1cnc(-c2cccc(C(F)(F)F)c2)c(NC(=O)c2cc3ccccc3s2)n1,-2,1,30*,nt,1,-17,2
C#CCn1c(C)cc(C)c(S(=O)(=O)c2ccccc2)c1=O,-1,-3,nt,-17,1,-10,nt
